Data: the supplement of paper PMC6609913
Counter-ions that a name gives are not always drawn. ± gives the standard deviation of the averaged measurements. The full ranking holds about 1,300 compounds; the median of “normalised cell viability” is about 1, and the lowest 2% start at about 0.15. Many of the other results were omitted from the sample, so the lowest values are more common in it than they were.

Tested on: V-C8 + BRCA2 (BRCA2-proficient hamster cells)
Assay: normalised cell viability (fraction of plate median); higher = more viable cells (less toxic)
Conditions: 5 µM
Outline: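 In two screens, library drugs at 5 μM were given for 3 days (screen 1) or 6 days (screen 2) to hamster V-C8 cells without BRCA2 and V-C8 cells with BRCA2 restored, seeded 24 h earlier in 96-well plates. A resazurin assay gave the cell viability readout, expressed as modified robust per cent of sample against the plate median, with triplicate wells averaged.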

SMILES | normalised cell viability (treatment time: 3 days) | normalised cell viability (treatment time: 6 days)
C=C1CC[C@@]2(O)[C@H]3Cc4ccc(O)c5c4[C@@]2(CCN3CC2CC2)[C@H]1O5 [Nalmefene hydrochloride] | 1 ± 0.043 | 1.07 ± 0.15
CCCC(C)(COC(N)=O)COC(=O)NC(C)C (stereo unspecified) [Carisoprodol] | 0.992 ± 0.042 | 1.09 ± 0.04
CC(=O)NC1CCSC1=O (racemic) [N-Acetyl-DL-homocysteine Thiolactone] | 1.05 ± 0.096 | 1.06 ± 0.11
CC(CCc1ccccc1)NC(C)C(O)c1ccc(O)cc1 (stereo unspecified) [Nylidrin] | 1.02 ± 0.0065 | 1.02 ± 0.051
C[CH2][Hg][S]c1ccccc1C(=O)[O-].[Na+] [Thimerosal] | 0.106 ± 0.0062 | 0.118 ± 0.007
C[C@@H]1C[C@@H]([C@H](O)CC2CC(=O)NC(=O)C2)C(=O)[C@@H](C)C1 [Cycloheximide] | 0.146 ± 0.008 | 0.138 ± 0.016
O=C(CCCN1CCC2(CC1)C(=O)NCN2c1ccccc1)c1ccc(F)cc1 [Spiperone] | 1.07 ± 0.04 | 0.997 ± 0.072
C=C1[C@@H]2CC[C@H]3[C@]4(C)C[C@H](O[C@@H]5O[C@H](CO)[C@@H](OS(=O)(=O)O)[C@H](OS(=O)(=O)O)[C@H]5OC(=O)CC(C)C)C[C@@H](C(=O)O)[C@H]4CC[C@]3(C2)[C@@H]1O [Atractyloside potassium salt] | 1.08 ± 0.093 | 1.15 ± 0.031
CCC(=O)O[C@H]1CC[C@H]2[C@@H]3CCC4=CC(=O)CC[C@]4(C)[C@H]3CC[C@]12C [Testosterone propionate] | 0.906 ± 0.085 | 1 ± 0.1
COc1ccc(CCN2CCC(Nc3nc4ccccc4n3Cc3ccc(F)cc3)CC2)cc1 [Astemizole] | 0.118 ± 0.0065 | 0.102 ± 0.0063
CO[C@]12C[C@@H](COC(=O)c3cncc(Br)c3)CN(C)[C@@H]1Cc1cn(C)c3cccc2c13 [Nicergoline] | 0.81 ± 0.019 | 0.926 ± 0.01
CCCCCC[C@H]1C(=O)O[C@H](C)[C@H](NC(=O)c2cccc(NC=O)c2O)C(=O)O[C@@H](C)[C@@H]1OC(=O)CC(C)C [Antimycin A] | 0.148 ± 0.012 | 0.124 ± 0.011
CN1[C@@H]2CC[C@H]1C[C@@H](OC1c3ccccc3CCc3ccccc31)C2 [Deptropine citrate] | 0.931 ± 0.016 | 0.869 ± 0.065
C[C@]12CC[C@H](O)C[C@H]1CC[C@@H]1[C@@H]2C[C@@H](O)[C@]2(C)[C@@H](C3=CC(=O)OC3)CC[C@]12O [Digoxigenin] | 0.962 ± 0.11 | 0.986 ± 0.056
C[C@]12C[C@H]3S[C@H]3C[C@@H]1CC[C@@H]1[C@@H]2CC[C@]2(C)[C@@H](O)CC[C@@H]12 [Epitiostanol] | 1.02 ± 0.019 | 1.05 ± 0.022
Fc1ccc(C(OCCN2CCN(CCCc3ccccc3)CC2)c2ccc(F)cc2)cc1 | 0.18 ± 0.0028 | 0.191 ± 0.0064
CCC(=O)O[C@@](Cc1ccccc1)(c1ccccc1)[C@@H](C)CN(C)C [Levopropoxyphene napsylate] | 0.979 ± 0.083 | 1.058 ± 0.0096
CNCC(O)c1ccc(O)cc1 (racemic) [(+,-)-Synephrine] | 1.01 ± 0.085 | 1.01 ± 0.022
